# Source: PubChem BioAssay (NCATS)
# Results filed as inconclusive are left out. Where a call stands in place of a potency, no number is given. Calls of active or inactive are those of the source. Calls come from the whole dose curve; as a rule, active = well fitted curve in the direction sought with a large enough effect; inconclusive = small, poorly fitted or top-dose-only effect, or another doubt; inactive = no such curve, though single readings can be large; an effect the other way counts as inactive or inconclusive.
# Tests used:
# [1] = qHTS of pediatric cancer cell lines to identify multiple opportunities for drug repurposing: Primary screen for BT-12 cells (AID 1347101); note: nearly all actives have a fitted effect of over 25% in size
# Outline: (§1)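 Cells (500-1,000/well) rested 5 h, then received compounds for 48 h; metabolically active cells were measured by CellTiter-Glo luminescence. Final concentrations spanned up to 46 µM (MIPE, 11-point) or 0.59 nM-46 µM (NPC, 8-point) in primary screens, 11-point in follow-ups.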
# [2] = qHTS of pediatric cancer cell lines to identify multiple opportunities for drug repurposing: Primary screen for Rh18 cells (AID 1347102); note: nearly all actives have a fitted effect of over 65% in size
# Outline: as §1
# [3] = qHTS of pediatric cancer cell lines to identify multiple opportunities for drug repurposing: Primary screen for OHS-50 cells (AID 1347103); note: nearly all actives have a fitted effect of over 40% in size
# Outline: as §1
# [4] = qHTS of pediatric cancer cell lines to identify multiple opportunities for drug repurposing: Primary screen for RD cells (AID 1347104); note: nearly all actives have a fitted effect of over 55% in size
# Outline: (§2)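 500-1,000 cells/well; 5 h pre-incubation 37 °C/5% CO2; compound pinned; 48 h; CellTiter-Glo, 15 min RT; luminescence. MIPE 11-pt from 0.78 nM, NPC 8-pt from 0.59 nM final. Bortezomib 2.3 µM final as positive control.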
# [5] = qHTS of pediatric cancer cell lines to identify multiple opportunities for drug repurposing: Primary screen for MG 63 (6-TG R) cells (AID 1347105); note: nearly all actives have a fitted effect of over 50% in size
# Outline: as §2
# [6] = qHTS of pediatric cancer cell lines to identify multiple opportunities for drug repurposing: Primary screen for control Hh wild type fibroblast cells (AID 1347106); note: nearly all actives have a fitted effect of over 55% in size
# Outline: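 Cells (500-1,000/well) in growth media were settled 5 h at 37 degrees C, then given compounds for 48 h. Viability was read as CellTiter-Glo luminescence. Primary runs used MIPE at 11 points (0.78 nM-46 µM) and NPC at 8 points (0.59 nM-46 µM); follow-ups used 11 points.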
# [7] = qHTS of pediatric cancer cell lines to identify multiple opportunities for drug repurposing: Primary screen for Rh30 cells (AID 1347107); note: nearly all actives have a fitted effect of over 75% in size
# Outline: as §1
# [8] = qHTS of pediatric cancer cell lines to identify multiple opportunities for drug repurposing: Primary screen for Rh41 cells (AID 1347108); note: nearly all actives have a fitted effect of over 70% in size
# Outline: as §2
# [9] = qHTS of pediatric cancer cell lines to identify multiple opportunities for drug repurposing: Confirmatory screen for NB1643 cells (AID 1347109); note: nearly all actives have a fitted effect of over 45% in size
# Outline: as §1
# [10] = qHTS of pediatric cancer cell lines to identify multiple opportunities for drug repurposing: Confirmatory screen for A673 cells (AID 1347110);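 note: cells exposed to compound for 48 h before the viability read; nearly all actives have a fitted effect of over 65% in size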
# Outline: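 Cells plated at 500-1,000/well were treated five hours later with multi-point dilutions up to 46 µM final. After two days, CellTiter-Glo was added and luminescence read.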
# Potency is the fitted concentration of half-maximal effect.
Compound,Potency [1],Potency [2],Potency [3],Potency [4],Potency [5],Potency [6],Potency [7],Potency [8],Potency [9],Potency [10]
Fc1cc(Br)ccc1CBr,inactive,inactive,inactive,inactive,inactive,inactive,inactive,inactive,–,–
O=[N+]([O-])c1ccc([As](=O)(O)O)cc1,inactive,inactive,–,inactive,inactive,inactive,inactive,inactive,–,–
CCCC[N+]1(C)[C@H]2CC(OC(=O)[C@H](CO)c3ccccc3)C[C@H]1[C@H]1O[C@H]12 (stereo partly specified),inactive,inactive,inactive,inactive,inactive,inactive,inactive,inactive,–,–
Cc1ccccc1-n1c(Cn2ncc3c(N)ncnc32)nc2cccc(C)c2c1=O,12.2 nM (active),inactive,6.9 nM (active),–,–,inactive,–,935 nM (active),522 nM (active),inactive
C[C@H]([C@H](O)CCC(C)(C)O)[C@H]1CC[C@@]2(O)C3=CC(=O)[C@@H]4C[C@@H](O)[C@@H](O)C[C@]4(C)[C@@H]3CC[C@]12C,inactive,inactive,inactive,inactive,inactive,inactive,inactive,inactive,–,–
NC1CC1c1ccccc1 (stereo unspecified),inactive,inactive,inactive,inactive,inactive,inactive,inactive,inactive,–,–
Cc1ccc(Cl)c(O)c1,inactive,inactive,inactive,inactive,inactive,inactive,inactive,inactive,–,–
O=C1CCC[C@@H]2[C@H]3CCCN4CCC[C@@H](CN12)[C@@H]34,inactive,inactive,inactive,inactive,inactive,inactive,inactive,inactive,–,–
C[C@@H]1CC[C@@]2(OC1)O[C@H]1C[C@H]3[C@@H]4CC=C5C[C@@H](O[C@@H]6O[C@H](CO)[C@@H](O[C@@H]7O[C@@H](C)[C@H](O)[C@@H](O)[C@@H]7O)[C@H](O)[C@@H]6O[C@@H]6O[C@@H](C)[C@H](O)[C@@H](O)[C@@H]6O)CC[C@]5(C)[C@@H]4CC[C@]3(C)[C@@H]1[C@H]2C,6850 nM (active),4180 nM (active),4320 nM (active),5900 nM (active),2960 nM (active),inactive,11800 nM (active),14800 nM (active),4140 nM (active),6570 nM (active)
O=C(Nc1ccccc1-c1ccc(Cl)cc1)c1cccnc1Cl,inactive,inactive,–,inactive,inactive,inactive,inactive,inactive,–,–
O=C(O)COc1ccccc1,inactive,inactive,inactive,inactive,inactive,inactive,inactive,inactive,–,–
CC1=C(O)C(=O)C=C2C1=CC=C1[C@@]2(C)CC[C@@]2(C)[C@@H]3C[C@](C)(C(=O)O)CC[C@]3(C)CC[C@]12C,2730 nM (active),1870 nM (active),2430 nM (active),1320 nM (active),935 nM (active),–,4690 nM (active),1480 nM (active),2080 nM (active),1310 nM (active)
COc1cccc2c1[C@]13CCN(CC4CC4)[C@H](C2)[C@]1(OC)CCC(=O)C3,inactive,inactive,inactive,inactive,inactive,inactive,inactive,inactive,–,–
Cc1[nH]nc2ccc(-c3cncc(OC[C@@H](N)Cc4c[nH]c5ccccc45)c3)cc12,1530 nM (active),2960 nM (active),1530 nM (active),1480 nM (active),2350 nM (active),–,14800 nM (active),2640 nM (active),737 nM (active),1470 nM (active)
CCOC(=O)c1cncn1[C@H](C)c1ccccc1,inactive,inactive,inactive,inactive,inactive,inactive,–,inactive,–,–
COCCOCCO,inactive,inactive,inactive,inactive,inactive,inactive,inactive,inactive,–,–
O=S(=O)(O)C(F)(F)C(F)(F)C(F)(F)C(F)(F)C(F)(F)C(F)(F)C(F)(F)C(F)(F)F,inactive,inactive,inactive,inactive,inactive,inactive,inactive,inactive,–,–
C[C@]12CC[C@@H]3[C@@H](CCC4=CC(=O)CC[C@@H]43)[C@@H]1CC[C@@H]2OC(=O)CCc1ccccc1,inactive,inactive,–,inactive,inactive,inactive,inactive,inactive,–,–
CC(C)(C)[C@]1(O)C[C@@H]2OC(=O)C[C@@]23C(=O)O[C@@H]2OC(=O)[C@H](O)C213 (stereo partly specified),inactive,inactive,inactive,inactive,inactive,inactive,inactive,inactive,–,–
CCN1C[C@]2(OC(=O)c3ccccc3NC(C)=O)CC[C@H](OC)[C@@]34[C@H]5CC6[C@@H](OC)C[C@](O)(C(C[C@@H]23)[C@@H]14)[C@@]5(O)[C@@H]6OC,inactive,inactive,inactive,inactive,inactive,inactive,inactive,inactive,–,–

Compound,Potency [1],Potency [2],Potency [3],Potency [4],Potency [5],Potency [6],Potency [7],Potency [8],Potency [9],Potency [10]
COc1ccc2c(c[n+](C)c3c4cc5c(cc4ccc23)OCO5)c1OC,24300 nM (active),8330 nM (active),8630 nM (active),10500 nM (active),–,26400 nM (active),20900 nM (active),10500 nM (active),–,–
COC(=O)[C@@H](N)CCCN=C(N)N[N+](=O)[O-],inactive,inactive,inactive,–,inactive,–,inactive,inactive,–,–
Nc1ccc(Cl)cc1N,inactive,inactive,inactive,inactive,inactive,inactive,inactive,inactive,–,–
CC(O)CN1CCN(CC(=O)[O-])CCN(CC(=O)[O-])CCN(CC(=O)[O-])CC1.[Gd+3] (stereo unspecified),inactive,inactive,inactive,inactive,inactive,inactive,inactive,inactive,–,–
C[C@]12CCC(=O)C(O)=C1CC[C@@H]1[C@H]3CCC(=O)[C@@]3(C)CC[C@@H]12,inactive,inactive,–,inactive,inactive,inactive,inactive,–,–,–
CC(=O)Nc1ccc(OC[C@](C)(O)C(=O)Nc2ccc([N+](=O)[O-])c(C(F)(F)F)c2)cc1,inactive,inactive,inactive,inactive,inactive,inactive,inactive,inactive,–,–
CCOC(=O)c1c(C(C#N)=CN)c2ccc(Cl)c(Cl)c2n1C,inactive,inactive,inactive,inactive,–,inactive,–,–,–,–
O=[N+]([O-])c1cc([N+](=O)[O-])c2ccccc2c1,inactive,inactive,inactive,inactive,inactive,inactive,inactive,inactive,–,–
Nc1ccc(Sc2ccc(N)cc2)cc1,inactive,inactive,inactive,inactive,inactive,inactive,inactive,inactive,–,–
CC[C@@]1(O)C(=O)OCc2c1cc1n(c2=O)Cc2cc3ccccc3nc2-1,273 nM (active),296 nM (active),19.3 nM (active),743 nM (active),59 nM (active),–,–,209 nM (active),131 nM (active),46.5 nM (active)
Cc1nc(-c2ccc(-c3ccc(C(=O)N4CCc5cc6c(cc54)C4(CCN(C)CC4)CO6)cc3)c(C)c2)no1,inactive,inactive,inactive,inactive,inactive,inactive,inactive,inactive,–,–
CCc1c(C(=O)C(N)=O)c2c(OCC(=O)O)cccc2n1Cc1ccccc1,inactive,inactive,inactive,inactive,–,inactive,inactive,inactive,–,–
C[C@]12CC[C@H]3[C@@H](CCC4=CC(=O)CC[C@@]43C)[C@H]1CC[C@H]2OC(=O)CCC1CCCC1,inactive,inactive,inactive,–,inactive,inactive,inactive,inactive,–,–
COC1=C[C@@H]2[C@@H]3Cc4ccc(OC)c(O)c4[C@]2(CCN3C)CC1=O,inactive,inactive,inactive,–,–,–,–,3720 nM (active),–,–
O=[N+]([O-])/N=C1\NCCN1Cc1ccc(Cl)nc1,inactive,inactive,inactive,inactive,inactive,inactive,inactive,inactive,–,–
CC(Cc1ccc(O)cc1)NCC(O)c1cc(O)cc(O)c1 (stereo unspecified),inactive,–,inactive,inactive,inactive,inactive,inactive,inactive,–,–
CC(C)(C)C(O)C(Oc1ccc(Cl)cc1)n1cncn1 (stereo unspecified),inactive,inactive,–,inactive,–,inactive,inactive,inactive,inactive,inactive
CCCCCCCCCC(CC)c1ccc(S(=O)(=O)O)cc1 (stereo unspecified),inactive,inactive,–,inactive,inactive,inactive,inactive,inactive,–,–
CC=C(C)C(=O)O[C@H]1C(C)=C2[C@@H]3OC(=O)[C@@](C)(O)[C@@]3(O)[C@@H](OC(=O)CCC)C[C@](C)(OC(C)=O)[C@@H]2[C@@H]1OC(=O)CCCCCCC,48.5 nM (active),–,17.2 nM (active),20.9 nM (active),118 nM (active),–,1320 nM (active),209 nM (active),inactive,inactive
CCCN(CCC)c1c([N+](=O)[O-])cc(S(N)(=O)=O)cc1[N+](=O)[O-],28200 nM (active),–,28200 nM (active),38600 nM (active),48600 nM (active),inactive,–,38600 nM (active),–,–
